The target in test [1] is T1, Inhibitor of nuclear factor kappa-B kinase subunit epsilon (Homo sapiens) (UniProt Q14164).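 Note: reported values are averaged percent inhibition figures against human IKKε.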
T1 sequence (whole entry): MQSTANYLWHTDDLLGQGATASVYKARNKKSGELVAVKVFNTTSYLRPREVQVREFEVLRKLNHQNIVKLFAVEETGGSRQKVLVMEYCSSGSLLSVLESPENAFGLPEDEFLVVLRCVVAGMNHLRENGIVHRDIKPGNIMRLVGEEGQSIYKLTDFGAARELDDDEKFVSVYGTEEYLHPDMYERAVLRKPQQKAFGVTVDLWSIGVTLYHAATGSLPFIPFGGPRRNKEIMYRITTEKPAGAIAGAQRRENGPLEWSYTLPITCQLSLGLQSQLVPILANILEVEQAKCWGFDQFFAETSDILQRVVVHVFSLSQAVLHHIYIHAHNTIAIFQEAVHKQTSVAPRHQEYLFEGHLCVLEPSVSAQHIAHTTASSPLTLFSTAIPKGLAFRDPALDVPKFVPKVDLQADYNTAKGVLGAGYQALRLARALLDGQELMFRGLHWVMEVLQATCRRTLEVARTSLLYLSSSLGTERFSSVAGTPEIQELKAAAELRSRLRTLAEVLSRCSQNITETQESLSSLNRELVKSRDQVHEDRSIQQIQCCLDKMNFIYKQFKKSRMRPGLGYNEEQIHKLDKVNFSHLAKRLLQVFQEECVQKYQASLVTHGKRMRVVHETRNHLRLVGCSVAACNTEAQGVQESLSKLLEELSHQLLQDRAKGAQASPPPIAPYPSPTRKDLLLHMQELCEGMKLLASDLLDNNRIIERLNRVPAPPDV
To be noted: at 1 µM.

For test [2], the target named is T2, Serine/threonine-protein kinase Nek1 (Homo sapiens) (UniProt Q96PY6).
T2 sequence (whole entry): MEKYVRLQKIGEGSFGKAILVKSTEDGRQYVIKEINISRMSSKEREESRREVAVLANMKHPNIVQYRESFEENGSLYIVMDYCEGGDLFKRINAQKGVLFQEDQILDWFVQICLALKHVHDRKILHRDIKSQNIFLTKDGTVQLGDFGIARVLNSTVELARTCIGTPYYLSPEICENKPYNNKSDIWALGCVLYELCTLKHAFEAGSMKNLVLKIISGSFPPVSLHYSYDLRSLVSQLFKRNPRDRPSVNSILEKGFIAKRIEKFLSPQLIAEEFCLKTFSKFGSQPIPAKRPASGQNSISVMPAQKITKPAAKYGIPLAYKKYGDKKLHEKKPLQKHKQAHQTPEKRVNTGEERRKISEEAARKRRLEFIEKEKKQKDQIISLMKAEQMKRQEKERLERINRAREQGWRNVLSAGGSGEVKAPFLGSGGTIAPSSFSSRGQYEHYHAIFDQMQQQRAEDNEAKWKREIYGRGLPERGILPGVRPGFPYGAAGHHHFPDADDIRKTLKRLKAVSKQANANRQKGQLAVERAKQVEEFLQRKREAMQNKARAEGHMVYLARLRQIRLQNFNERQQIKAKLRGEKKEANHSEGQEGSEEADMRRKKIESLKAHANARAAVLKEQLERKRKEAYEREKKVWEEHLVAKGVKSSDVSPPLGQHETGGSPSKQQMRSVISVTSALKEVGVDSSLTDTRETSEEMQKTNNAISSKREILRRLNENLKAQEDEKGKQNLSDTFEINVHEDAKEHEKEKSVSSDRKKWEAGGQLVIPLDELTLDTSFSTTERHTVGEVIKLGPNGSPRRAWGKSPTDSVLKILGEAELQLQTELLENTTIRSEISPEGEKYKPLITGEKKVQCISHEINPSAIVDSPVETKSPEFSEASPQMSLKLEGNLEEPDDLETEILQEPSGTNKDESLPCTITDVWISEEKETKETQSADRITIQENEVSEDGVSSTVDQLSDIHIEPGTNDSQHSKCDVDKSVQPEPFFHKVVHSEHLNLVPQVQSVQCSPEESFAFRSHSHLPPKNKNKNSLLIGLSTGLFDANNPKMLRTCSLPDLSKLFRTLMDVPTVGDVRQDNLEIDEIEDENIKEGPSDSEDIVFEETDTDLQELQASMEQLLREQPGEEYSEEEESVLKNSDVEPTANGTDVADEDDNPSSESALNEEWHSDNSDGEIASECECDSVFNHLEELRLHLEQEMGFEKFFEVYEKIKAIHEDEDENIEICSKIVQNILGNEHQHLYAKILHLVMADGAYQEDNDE
To be noted: at 0.1 µM.

Test [3] deals with T2, Serine/threonine-protein kinase Nek1 (Homo sapiens). The following applies: at 1 µM.
In test [4] the target is T3, Serine/threonine-protein kinase Nek2 (Homo sapiens) (UniProt P51955).
T3 sequence (whole entry): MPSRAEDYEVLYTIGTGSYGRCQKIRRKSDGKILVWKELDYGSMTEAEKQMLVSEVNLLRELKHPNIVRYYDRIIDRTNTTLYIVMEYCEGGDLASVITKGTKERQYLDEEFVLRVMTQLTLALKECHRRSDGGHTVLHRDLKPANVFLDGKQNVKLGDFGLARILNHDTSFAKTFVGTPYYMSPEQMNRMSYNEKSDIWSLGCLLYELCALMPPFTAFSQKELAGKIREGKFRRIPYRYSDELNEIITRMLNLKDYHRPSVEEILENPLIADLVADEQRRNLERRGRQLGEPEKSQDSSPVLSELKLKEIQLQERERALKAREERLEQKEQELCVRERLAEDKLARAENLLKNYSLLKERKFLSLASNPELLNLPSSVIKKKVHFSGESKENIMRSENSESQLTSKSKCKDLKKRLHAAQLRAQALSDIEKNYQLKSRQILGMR
To be noted: at 0.1 µM.

The target of test [5] is T3, Serine/threonine-protein kinase Nek2 (Homo sapiens). To be noted: at 1 µM.
In test [6] the target is Serine/threonine-protein kinase Nek6 (Homo sapiens) (UniProt Q9HC98). To be noted: at 0.1 µM.
The target is the same in test [7]. To be noted: at 1 µM.
The target in test [8] is Serine/threonine-protein kinase Nek7 (Homo sapiens) (UniProt Q8TDX7). The following applies: at 0.1 µM.
For test [9] the target is unchanged. To be noted: at 1 µM.
Test [10] deals with T4, Serine/threonine-protein kinase Nek9 (Homo sapiens) (UniProt Q8TD19).
T4 sequence (whole entry): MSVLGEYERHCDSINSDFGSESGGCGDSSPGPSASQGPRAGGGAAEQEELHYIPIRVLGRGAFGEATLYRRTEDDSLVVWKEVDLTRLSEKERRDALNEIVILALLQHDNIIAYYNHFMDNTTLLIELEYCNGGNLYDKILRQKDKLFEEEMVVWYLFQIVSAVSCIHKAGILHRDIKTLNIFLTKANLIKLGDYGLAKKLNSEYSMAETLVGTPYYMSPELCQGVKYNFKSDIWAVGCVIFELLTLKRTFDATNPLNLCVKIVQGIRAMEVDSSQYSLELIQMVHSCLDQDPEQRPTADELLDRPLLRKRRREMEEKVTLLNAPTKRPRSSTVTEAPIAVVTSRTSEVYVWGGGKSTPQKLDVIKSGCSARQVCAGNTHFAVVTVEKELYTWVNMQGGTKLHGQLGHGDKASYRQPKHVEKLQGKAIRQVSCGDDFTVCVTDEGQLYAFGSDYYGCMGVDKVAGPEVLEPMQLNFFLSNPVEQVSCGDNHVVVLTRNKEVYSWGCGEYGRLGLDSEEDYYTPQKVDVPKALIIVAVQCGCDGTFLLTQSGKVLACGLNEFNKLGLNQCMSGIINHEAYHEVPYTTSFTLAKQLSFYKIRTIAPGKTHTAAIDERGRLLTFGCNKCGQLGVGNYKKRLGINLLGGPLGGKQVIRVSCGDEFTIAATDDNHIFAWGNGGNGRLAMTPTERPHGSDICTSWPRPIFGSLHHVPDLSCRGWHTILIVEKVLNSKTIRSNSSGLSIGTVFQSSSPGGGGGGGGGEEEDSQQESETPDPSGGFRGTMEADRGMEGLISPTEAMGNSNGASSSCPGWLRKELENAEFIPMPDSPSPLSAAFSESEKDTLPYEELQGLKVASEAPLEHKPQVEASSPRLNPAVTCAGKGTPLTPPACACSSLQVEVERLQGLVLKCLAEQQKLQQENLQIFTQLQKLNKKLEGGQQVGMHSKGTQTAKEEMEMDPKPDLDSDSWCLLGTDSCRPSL
The following applies: at 0.1 µM.

Test [11] addresses T4, Serine/threonine-protein kinase Nek9 (Homo sapiens). The following applies: at 1 µM.
The target of test [12] is Serine/threonine-protein kinase PLK1 (Homo sapiens) (UniProt P53350). To be noted: at 0.1 µM.
For test [13] the target is unchanged. The following applies: at 1 µM.
The target of test [14] is T5, Dual specificity protein kinase TTK (Homo sapiens) (UniProt P33981).
T5 sequence (whole entry): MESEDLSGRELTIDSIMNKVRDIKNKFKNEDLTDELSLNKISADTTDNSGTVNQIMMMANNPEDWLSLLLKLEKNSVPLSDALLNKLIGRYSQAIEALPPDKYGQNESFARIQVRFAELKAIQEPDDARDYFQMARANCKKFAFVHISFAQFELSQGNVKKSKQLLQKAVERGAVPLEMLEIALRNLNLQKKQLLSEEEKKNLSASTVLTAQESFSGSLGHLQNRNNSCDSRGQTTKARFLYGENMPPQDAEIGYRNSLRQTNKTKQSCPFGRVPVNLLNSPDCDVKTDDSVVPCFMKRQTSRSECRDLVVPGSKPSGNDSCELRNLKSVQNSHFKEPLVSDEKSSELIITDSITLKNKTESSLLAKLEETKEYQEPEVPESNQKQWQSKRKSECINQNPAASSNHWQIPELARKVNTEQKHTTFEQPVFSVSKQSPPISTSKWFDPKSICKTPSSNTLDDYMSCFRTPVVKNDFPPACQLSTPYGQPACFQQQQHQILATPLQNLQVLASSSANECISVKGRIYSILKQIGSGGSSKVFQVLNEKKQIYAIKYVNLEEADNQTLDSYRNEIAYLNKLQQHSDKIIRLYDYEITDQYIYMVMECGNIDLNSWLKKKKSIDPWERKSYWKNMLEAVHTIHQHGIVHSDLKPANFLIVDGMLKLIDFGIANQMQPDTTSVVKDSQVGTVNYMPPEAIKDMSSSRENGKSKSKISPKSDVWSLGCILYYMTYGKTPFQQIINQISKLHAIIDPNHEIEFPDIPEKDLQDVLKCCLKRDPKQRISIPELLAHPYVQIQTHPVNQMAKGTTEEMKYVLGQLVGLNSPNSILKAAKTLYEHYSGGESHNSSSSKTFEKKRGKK
The following applies: at 0.1 µM.

Test [15] deals with T6, Receptor-type tyrosine-protein kinase FLT3 (Homo sapiens), P36888 [D835Y].
T6 sequence (whole entry): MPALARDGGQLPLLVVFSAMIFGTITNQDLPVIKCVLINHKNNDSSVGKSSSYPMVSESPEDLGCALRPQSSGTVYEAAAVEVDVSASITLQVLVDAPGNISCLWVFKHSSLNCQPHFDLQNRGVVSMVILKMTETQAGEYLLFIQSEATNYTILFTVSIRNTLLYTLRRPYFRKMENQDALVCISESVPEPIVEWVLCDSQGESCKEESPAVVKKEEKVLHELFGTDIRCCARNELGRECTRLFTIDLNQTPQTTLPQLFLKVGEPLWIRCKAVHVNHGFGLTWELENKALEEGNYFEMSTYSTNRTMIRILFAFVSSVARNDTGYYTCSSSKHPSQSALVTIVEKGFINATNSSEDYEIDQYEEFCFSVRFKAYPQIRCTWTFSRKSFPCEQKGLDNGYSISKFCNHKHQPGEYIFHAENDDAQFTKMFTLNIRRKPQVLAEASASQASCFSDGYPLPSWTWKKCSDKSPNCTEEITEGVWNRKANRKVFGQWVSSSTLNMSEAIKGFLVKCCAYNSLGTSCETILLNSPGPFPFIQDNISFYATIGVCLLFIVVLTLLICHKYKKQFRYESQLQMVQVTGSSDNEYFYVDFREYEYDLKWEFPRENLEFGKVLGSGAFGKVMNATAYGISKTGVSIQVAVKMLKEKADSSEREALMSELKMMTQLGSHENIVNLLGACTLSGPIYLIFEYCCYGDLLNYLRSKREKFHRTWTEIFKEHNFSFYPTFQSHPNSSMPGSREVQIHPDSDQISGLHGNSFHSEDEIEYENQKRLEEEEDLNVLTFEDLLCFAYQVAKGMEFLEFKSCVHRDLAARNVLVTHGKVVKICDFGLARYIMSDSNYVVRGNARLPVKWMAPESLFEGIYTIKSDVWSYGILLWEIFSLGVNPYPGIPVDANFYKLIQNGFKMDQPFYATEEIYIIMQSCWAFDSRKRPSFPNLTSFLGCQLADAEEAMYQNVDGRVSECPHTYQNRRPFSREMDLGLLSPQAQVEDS
To be noted: at 1 µM.

Test [16] deals with Vascular endothelial growth factor receptor 3 (Homo sapiens) (UniProt P35916). To be noted: at 0.1 µM.
The target is the same in test [17]. The following applies: at 1 µM.
Test [18] concerns the target Macrophage colony-stimulating factor 1 receptor (Homo sapiens) (UniProt P07333). The following applies: at 0.1 µM.
For test [19] the target is unchanged. To be noted: at 1 µM.
For test [20], the target named is Tyrosine-protein kinase Fyn (Homo sapiens) (UniProt P06241). The following applies: at 0.1 µM.

The term inhibition denotes the relative decrease from the control value, in per cent.

Vascular endothelial growth factor receptor 3 (Homo sapiens), sequence (P35916 whole entry): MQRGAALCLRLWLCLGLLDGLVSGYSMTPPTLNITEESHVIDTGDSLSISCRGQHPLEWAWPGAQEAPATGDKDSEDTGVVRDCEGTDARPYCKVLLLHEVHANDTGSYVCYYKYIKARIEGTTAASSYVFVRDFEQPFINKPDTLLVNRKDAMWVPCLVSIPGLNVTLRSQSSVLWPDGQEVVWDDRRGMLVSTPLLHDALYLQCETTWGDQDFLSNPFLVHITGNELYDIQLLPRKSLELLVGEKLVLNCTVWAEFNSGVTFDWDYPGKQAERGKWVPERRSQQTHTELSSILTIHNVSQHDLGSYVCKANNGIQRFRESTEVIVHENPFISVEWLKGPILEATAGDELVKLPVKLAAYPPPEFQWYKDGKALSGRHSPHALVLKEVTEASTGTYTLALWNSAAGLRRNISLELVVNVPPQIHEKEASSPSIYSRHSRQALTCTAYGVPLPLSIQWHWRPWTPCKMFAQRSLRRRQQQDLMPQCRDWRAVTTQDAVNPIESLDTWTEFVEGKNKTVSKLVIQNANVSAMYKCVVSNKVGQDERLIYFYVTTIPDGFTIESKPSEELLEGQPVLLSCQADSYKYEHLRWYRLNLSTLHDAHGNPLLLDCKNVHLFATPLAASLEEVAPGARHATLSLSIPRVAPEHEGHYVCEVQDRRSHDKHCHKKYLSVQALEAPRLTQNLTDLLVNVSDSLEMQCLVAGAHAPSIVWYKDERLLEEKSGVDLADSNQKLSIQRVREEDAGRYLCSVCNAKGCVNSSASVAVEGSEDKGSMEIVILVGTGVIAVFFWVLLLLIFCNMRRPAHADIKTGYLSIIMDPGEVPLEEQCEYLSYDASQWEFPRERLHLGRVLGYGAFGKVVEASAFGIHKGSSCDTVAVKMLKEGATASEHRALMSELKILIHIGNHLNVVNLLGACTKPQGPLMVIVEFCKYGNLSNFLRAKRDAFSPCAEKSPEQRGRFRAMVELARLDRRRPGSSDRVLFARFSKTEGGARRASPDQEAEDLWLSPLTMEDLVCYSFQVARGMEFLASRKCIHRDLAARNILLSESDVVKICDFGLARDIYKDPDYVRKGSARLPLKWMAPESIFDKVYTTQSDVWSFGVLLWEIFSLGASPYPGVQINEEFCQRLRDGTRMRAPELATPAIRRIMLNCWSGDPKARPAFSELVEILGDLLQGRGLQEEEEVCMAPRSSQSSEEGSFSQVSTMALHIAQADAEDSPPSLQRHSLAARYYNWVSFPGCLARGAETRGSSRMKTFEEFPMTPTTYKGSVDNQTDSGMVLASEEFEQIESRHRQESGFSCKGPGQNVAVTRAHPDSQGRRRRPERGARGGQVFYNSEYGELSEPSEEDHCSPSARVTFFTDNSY
Macrophage colony-stimulating factor 1 receptor (Homo sapiens), sequence (P07333 whole entry): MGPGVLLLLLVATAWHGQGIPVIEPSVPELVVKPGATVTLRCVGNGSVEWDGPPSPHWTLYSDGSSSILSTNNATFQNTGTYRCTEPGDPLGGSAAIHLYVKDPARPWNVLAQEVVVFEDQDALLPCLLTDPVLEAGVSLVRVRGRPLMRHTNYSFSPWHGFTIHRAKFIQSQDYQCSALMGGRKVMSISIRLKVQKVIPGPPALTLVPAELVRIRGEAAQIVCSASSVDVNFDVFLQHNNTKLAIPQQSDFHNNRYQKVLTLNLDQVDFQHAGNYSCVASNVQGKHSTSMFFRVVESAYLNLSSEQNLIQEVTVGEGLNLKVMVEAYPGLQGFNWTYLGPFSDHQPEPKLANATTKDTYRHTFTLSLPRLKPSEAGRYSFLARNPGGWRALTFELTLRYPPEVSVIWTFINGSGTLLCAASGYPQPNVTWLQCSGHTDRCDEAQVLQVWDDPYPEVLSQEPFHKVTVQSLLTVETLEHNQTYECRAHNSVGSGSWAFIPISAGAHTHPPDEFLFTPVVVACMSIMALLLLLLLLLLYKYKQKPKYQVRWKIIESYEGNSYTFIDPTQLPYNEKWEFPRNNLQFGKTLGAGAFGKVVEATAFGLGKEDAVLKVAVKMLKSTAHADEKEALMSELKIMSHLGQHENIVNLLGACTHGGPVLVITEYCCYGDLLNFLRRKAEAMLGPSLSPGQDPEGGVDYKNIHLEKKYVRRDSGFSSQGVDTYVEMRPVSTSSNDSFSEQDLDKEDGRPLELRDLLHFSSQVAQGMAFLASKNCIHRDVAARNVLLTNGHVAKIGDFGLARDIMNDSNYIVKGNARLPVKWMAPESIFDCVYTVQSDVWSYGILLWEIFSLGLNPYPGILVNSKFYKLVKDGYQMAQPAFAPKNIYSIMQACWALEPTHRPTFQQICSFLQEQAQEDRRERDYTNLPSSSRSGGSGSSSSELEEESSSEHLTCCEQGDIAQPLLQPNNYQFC
Serine/threonine-protein kinase PLK1 (Homo sapiens), sequence (P53350 whole entry): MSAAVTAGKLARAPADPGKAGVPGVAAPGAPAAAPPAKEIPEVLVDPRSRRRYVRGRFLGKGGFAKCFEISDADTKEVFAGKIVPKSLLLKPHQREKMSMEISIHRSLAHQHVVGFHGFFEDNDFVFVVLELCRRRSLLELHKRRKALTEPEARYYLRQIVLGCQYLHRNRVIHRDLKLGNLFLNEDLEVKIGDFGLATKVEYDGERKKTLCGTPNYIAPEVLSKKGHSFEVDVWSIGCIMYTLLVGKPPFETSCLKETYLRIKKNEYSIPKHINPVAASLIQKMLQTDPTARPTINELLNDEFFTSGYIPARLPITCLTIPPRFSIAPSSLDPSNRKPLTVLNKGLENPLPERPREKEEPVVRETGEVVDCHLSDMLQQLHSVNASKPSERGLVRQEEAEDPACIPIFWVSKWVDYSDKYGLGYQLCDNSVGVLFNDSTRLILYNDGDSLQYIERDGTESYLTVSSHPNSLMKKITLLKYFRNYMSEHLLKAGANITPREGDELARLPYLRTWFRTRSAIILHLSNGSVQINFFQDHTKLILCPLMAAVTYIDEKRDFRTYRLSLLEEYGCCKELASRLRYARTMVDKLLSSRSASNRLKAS
Serine/threonine-protein kinase Nek6 (Homo sapiens), sequence (Q9HC98 whole entry): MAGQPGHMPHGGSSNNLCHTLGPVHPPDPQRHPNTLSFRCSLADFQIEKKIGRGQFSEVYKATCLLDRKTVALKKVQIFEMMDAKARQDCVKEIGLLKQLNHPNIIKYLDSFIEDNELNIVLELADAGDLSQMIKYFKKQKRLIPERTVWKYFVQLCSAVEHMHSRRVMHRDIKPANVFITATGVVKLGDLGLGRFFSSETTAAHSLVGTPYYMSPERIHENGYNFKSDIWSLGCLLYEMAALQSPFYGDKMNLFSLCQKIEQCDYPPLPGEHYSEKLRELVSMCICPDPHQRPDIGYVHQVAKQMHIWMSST
Serine/threonine-protein kinase Nek7 (Homo sapiens), sequence (Q8TDX7 whole entry, looked up): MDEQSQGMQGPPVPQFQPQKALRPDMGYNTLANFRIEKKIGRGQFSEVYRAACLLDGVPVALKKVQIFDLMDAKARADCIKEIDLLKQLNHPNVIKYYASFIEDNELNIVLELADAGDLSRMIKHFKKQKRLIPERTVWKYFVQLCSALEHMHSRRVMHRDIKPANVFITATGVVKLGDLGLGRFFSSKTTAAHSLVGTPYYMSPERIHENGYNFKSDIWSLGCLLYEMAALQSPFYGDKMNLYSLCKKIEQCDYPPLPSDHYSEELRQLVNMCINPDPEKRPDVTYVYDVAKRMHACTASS
Tyrosine-protein kinase Fyn (Homo sapiens), sequence (P06241 2-537 limits assumed): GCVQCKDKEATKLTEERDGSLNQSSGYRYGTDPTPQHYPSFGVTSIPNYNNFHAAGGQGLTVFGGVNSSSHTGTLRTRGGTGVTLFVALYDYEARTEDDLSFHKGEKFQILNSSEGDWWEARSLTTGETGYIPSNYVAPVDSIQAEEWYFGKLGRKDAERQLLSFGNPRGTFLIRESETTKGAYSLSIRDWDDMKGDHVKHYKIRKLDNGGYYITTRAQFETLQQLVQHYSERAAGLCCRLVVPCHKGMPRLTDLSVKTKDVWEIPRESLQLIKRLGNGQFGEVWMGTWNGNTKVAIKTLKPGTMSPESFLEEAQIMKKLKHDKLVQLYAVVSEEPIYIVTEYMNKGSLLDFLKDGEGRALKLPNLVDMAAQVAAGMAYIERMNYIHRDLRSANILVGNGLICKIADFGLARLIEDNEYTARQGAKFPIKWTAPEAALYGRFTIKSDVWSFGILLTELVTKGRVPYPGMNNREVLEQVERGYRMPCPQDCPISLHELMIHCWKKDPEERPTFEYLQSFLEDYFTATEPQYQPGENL

On to `Oc1cccc(-c2nc(-c3ccccc3)[nH]c2-c2ccncc2)c1`, for which the inhibition in test [1] was 4.72%; in test [2] it was 2.81%; in test [3] it was 3.39%; in [4], 3.98%; in [5], 4.3%; in test [6] it was -0.13%. Also, the inhibition in test [7] turned out to be 4.45%; in test [8], 4.5%; in [9], 5.32%; in [10], 9.92%; in test [11], 6.73%; in test [12], 4.15%. The inhibition in test [13] is 1.85%; in test [14], 3.33%; in test [15], 22.4%; in [16] it was 7.41%; in test [17], 30.4%; in test [18], 1.63%. Further, the results for the inhibition in test [19] and in test [20] were 5.02% and 3.67%, respectively.

The values are drawn from ChEMBL document CHEMBL1961873, “Compounds: GSK PKIS; Assays: Nanosyn kinase panel” (2012).
